Here are results for 12 molecules from PubChem BioAssay (NCI).

The panel holds about 83,000 compounds, 20% with a hit somewhere; the sample as a whole holds those more often.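 96-well plates, one dose, 48 hours. Percent growth reported; active if below 10.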 Unmarked numbers belong to inactive results. Active and inactive are the calls of the source.

Test systems include SR leukemia; RPMI-8226 leukemia; OVCAR-8 ovarian; OVCAR-5 ovarian; OVCAR-4 ovarian; SK-OV-3 ovarian; IGROV1 ovarian; OVCAR-3 ovarian; HS 578T breast; NCI/ADR-RES ovarian.
Holding throughout (assay): NCI-60 one-dose screen, 48 h (100 = growth as untreated, 0 = no growth, -100 = all killed)
Common to all, as to conditions: 10 µM unless noted

Turning to `COc1ccc2sc(NC(=O)CCCCCCNC(=O)C(O)(O)C(F)(F)F)nc2c1`, the growth in the assay on SR leukemia was 12.5%; in the assay on RPMI-8226 leukemia, 14.6%; in the assay with OVCAR-8 ovarian, 2.54% (active); in the assay on OVCAR-5 ovarian, -0.588% (active); with OVCAR-4 ovarian, 27.7%; with SK-OV-3 ovarian it was -26.6% (active). The growth is 0.233% (active) with IGROV1 ovarian, -23.9% (active) in the assay with OVCAR-3 ovarian, 19.1% in the assay with HS 578T breast and 5.2% (active) with NCI/ADR-RES ovarian.

As for `O=c1nc(Nc2ccc([N+](=O)[O-])cc2O)sc2ccccc12`, the growth with SR leukemia was 24.2%; in the assay on RPMI-8226 leukemia, 3.35% (active); with OVCAR-8 ovarian, 24.1%; with OVCAR-5 ovarian, 47.4%; in the assay with OVCAR-4 ovarian it was 36.9%; with SK-OV-3 ovarian, 49.2%. Besides, the growth in the assay with IGROV1 ovarian is 33.2%; in the assay on OVCAR-3 ovarian, 14%; with HS 578T breast, 27.4%; in the assay on NCI/ADR-RES ovarian, 22.5%.

`CC(=O)OC[C@]12CC[C@@H](C(=O)/C=C/c3cccnc3)[C@@H]1[C@H]1CC[C@@H]3[C@@]4(C)CC[C@H](OC(C)=O)C(C)(C)[C@@H]4CC[C@@]3(C)[C@]1(C)CC2`: the growth was 6.42% (active) in the assay with SR leukemia; -5.49% (active) in the assay on RPMI-8226 leukemia; 23.2% with OVCAR-8 ovarian; 15.1% with OVCAR-5 ovarian; 21.9% in the assay with OVCAR-4 ovarian; 65.8% in the assay with SK-OV-3 ovarian. Besides, the growth in the assay on IGROV1 ovarian is -12.9% (active); in the assay on OVCAR-3 ovarian, 8.9% (active); in the assay with HS 578T breast it was 14.5%; with NCI/ADR-RES ovarian it was -14.2% (active).

In the case of `O=C(Nc1ccccc1)Nc1nc2ccc([N+](=O)[O-])cc2[nH]1`, the growth is 70.4% in the assay with SR leukemia; 46.1% in the assay on RPMI-8226 leukemia; 66.9% in the assay with OVCAR-8 ovarian; 75.2% in the assay on OVCAR-5 ovarian; 23.5% in the assay with OVCAR-4 ovarian; 73.4% with SK-OV-3 ovarian. The growth is 45.9% in the assay on IGROV1 ovarian, 38.3% in the assay on OVCAR-3 ovarian, 75.5% in the assay on HS 578T breast and 69.1% in the assay with NCI/ADR-RES ovarian.

For the molecule `COc1ccc2[nH]cc(-c3nc(N)nnc3-c3cn(C)c4ccc(Br)cc34)c2c1`, the growth with SR leukemia was 9.35% (active); in the assay on RPMI-8226 leukemia, 6.31% (active); with OVCAR-8 ovarian, 42.8%; with OVCAR-5 ovarian it was 56.5%; with OVCAR-4 ovarian, 63.6%; in the assay with SK-OV-3 ovarian it was 44%. Moreover, the growth in the assay with IGROV1 ovarian was 38.9%; with OVCAR-3 ovarian, -8.84% (active); in the assay on HS 578T breast, 16.9%; with NCI/ADR-RES ovarian, 64.3%.

Turning to `Cc1ccc(S(=O)(=O)NCCCNc2nc(Nc3ccc(N4CCN(C)CC4)cc3)nc3ccsc23)cc1`, the growth with SR leukemia was 4.16% (active); in the assay on RPMI-8226 leukemia, 6.57% (active); with OVCAR-8 ovarian, 40%; in the assay on OVCAR-5 ovarian, 73.9%; in the assay with OVCAR-4 ovarian it was 23.7%; in the assay on SK-OV-3 ovarian, 117%. Further, the growth with IGROV1 ovarian is 57.1%; in the assay on OVCAR-3 ovarian, 14.6%; in the assay on HS 578T breast, 44%; with NCI/ADR-RES ovarian, 70.4%.

Turning to `CCN(CC)S(=O)(=O)c1ccc(-c2nc(C(Cl)Cl)nc3cc(C)nn23)cc1`, the growth with SR leukemia is 9.52% (active); in the assay with RPMI-8226 leukemia it was -7.21% (active); in the assay with OVCAR-8 ovarian it was 12.3%; in the assay with OVCAR-5 ovarian it was 41.5%; with OVCAR-4 ovarian it was 34.4%; with SK-OV-3 ovarian, 18.4%. In addition, the growth was 12% in the assay with IGROV1 ovarian, 21.1% in the assay on OVCAR-3 ovarian, 35.6% in the assay on HS 578T breast and 14% in the assay with NCI/ADR-RES ovarian.

Regarding `Cc1csc(/N=C(N)/N=C(\N)c2cccc(Br)c2)n1`, the growth with SR leukemia is 66.9%; in the assay with RPMI-8226 leukemia, 102%; in the assay with OVCAR-8 ovarian it was 96.5%; in the assay with OVCAR-5 ovarian, 102%; in the assay on OVCAR-4 ovarian, 95.5%; in the assay on SK-OV-3 ovarian, 91.5%. For the same molecule, the growth in the assay on IGROV1 ovarian is 81.4%; in the assay on OVCAR-3 ovarian, 107%; in the assay with HS 578T breast, 95.1%; in the assay with NCI/ADR-RES ovarian, 72.7%.

Turning to `COc1cc(C(=O)c2cc(C(C)=O)c3ccc(C)cn23)cc(OC)c1OC`, the growth in the assay with SR leukemia was 26.9%; in the assay on RPMI-8226 leukemia, 54.6%; in the assay with OVCAR-8 ovarian, 50.6%; in the assay with OVCAR-5 ovarian, 59.5%; in the assay with OVCAR-4 ovarian, 79.7%; with SK-OV-3 ovarian, 77.4%. The growth in the assay with IGROV1 ovarian was 41.9%; in the assay with OVCAR-3 ovarian, 28%; with HS 578T breast, 59%; in the assay with NCI/ADR-RES ovarian it was 18.4%.

Turning to `COc1ccc(OC)c(NC(=O)CCCCCCNC(=O)C(O)(O)C(F)(F)F)c1`, the growth was 12.9% in the assay on SR leukemia; 20.9% in the assay with RPMI-8226 leukemia; 23.4% in the assay on OVCAR-8 ovarian; 26.3% in the assay on OVCAR-5 ovarian; 86.7% in the assay on OVCAR-4 ovarian; 6.28% (active) in the assay on SK-OV-3 ovarian. Further, the growth in the assay on IGROV1 ovarian is 55.2%; in the assay on OVCAR-3 ovarian it was 40.5%; with HS 578T breast, 49.7%; in the assay on NCI/ADR-RES ovarian it was 32.8%.

Consider `O=C(CCCCCCNC(=O)C(O)(O)C(F)(F)F)Nc1nc2ccccc2s1`, for which the growth in the assay on SR leukemia is 16.7%; with RPMI-8226 leukemia, 13.5%; in the assay on OVCAR-8 ovarian, 8.26% (active); in the assay on OVCAR-5 ovarian it was 1.89% (active); with OVCAR-4 ovarian, 35.9%; with SK-OV-3 ovarian it was -26.3% (active). In addition, the growth was -3.25% (active) with IGROV1 ovarian, -38.8% (active) in the assay with OVCAR-3 ovarian, 12.5% with HS 578T breast and 1.87% (active) in the assay on NCI/ADR-RES ovarian.

Turning to `COc1ccccc1/C=C1\Oc2ccc(O)c(O)c2C1=O`, the growth with SR leukemia is 99.6%; in the assay on RPMI-8226 leukemia it was 93.5%; in the assay with OVCAR-8 ovarian it was 94.1%; in the assay with OVCAR-5 ovarian it was 105%; with OVCAR-4 ovarian it was 84%; in the assay with SK-OV-3 ovarian it was 105%. The growth with IGROV1 ovarian was 98.7%; in the assay with OVCAR-3 ovarian, 102%; in the assay on HS 578T breast, 87.9%; in the assay with NCI/ADR-RES ovarian, 98.5%.
